Source: PubChem BioAssay
This is a sample that favours compounds with a hit; in the whole collection about 0.84% have one here.
PPARg SRC-2 ag: PPARgamma-driven SRC-2 recruitment agonism; P37231; PPARgamma LBD-SRC-2 recruitment, biochemical; activation, % at 8 µM; 200,000 compounds, 0.34% hits; in the data active means activation above about 22%;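 further: 0% = vehicle and 100% = reference agonist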
Target sequence (P37231 whole entry, looked up, the tested form may be a part): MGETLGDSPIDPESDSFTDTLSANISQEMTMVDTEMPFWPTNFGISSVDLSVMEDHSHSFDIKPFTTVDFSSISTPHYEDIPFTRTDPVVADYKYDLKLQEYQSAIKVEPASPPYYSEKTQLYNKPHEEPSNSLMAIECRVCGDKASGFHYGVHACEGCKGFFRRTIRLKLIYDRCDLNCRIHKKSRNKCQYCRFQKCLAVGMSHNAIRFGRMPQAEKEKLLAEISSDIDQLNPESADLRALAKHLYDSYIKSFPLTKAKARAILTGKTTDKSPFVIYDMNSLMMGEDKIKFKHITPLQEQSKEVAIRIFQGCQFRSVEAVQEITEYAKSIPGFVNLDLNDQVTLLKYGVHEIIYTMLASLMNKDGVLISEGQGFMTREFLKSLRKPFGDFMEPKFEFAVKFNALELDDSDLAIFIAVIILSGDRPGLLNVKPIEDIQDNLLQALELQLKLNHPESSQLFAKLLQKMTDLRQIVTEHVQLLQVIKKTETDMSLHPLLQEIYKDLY
PPARg SRC1 recr: agonists of human PPARgamma SRC-1 coactivator recruitment. P37231. activation, % at 8 µM. PPARgamma-SRC-1 coactivator recruitment biochemical assay. 200,000 compounds, 0.41% hits; in the data active means activation above about 19%;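 further: 0% = DMSO and 100% = reference agonist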
SRC3 TRFRET art: counter-screen for PPARgamma SRC-3 recruitment agonists: TR-FRET artefact. PPARgamma/SRC-3 format; hits give high values. TR-FRET ratio at 8 µM. 99,000 compounds, 0.39% hits. AID 1048
TR-FRET SRC-2 ct: counter-screen for PPARgamma SRC-2 recruitment agonists: TR-FRET artefact; hits give high values; TR-FRET ratio at 8 µM; 200,000 compounds, 0.4% hits; AID 1049
PPARg SRC3 recr: promotes SRC-3 coactivator recruitment by human PPARgamma. P37231. biochemical PPARgamma/SRC-3 coactivator recruitment assay. activation, % at 8 µM. 200,000 compounds, 0.26% hits; in the data active means activation above about 23%;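 further: 0% = DMSO and 100% = reference agonist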
SRC1 TRFRET art: counter-screen for PPARgamma SRC-1 recruitment agonists: TR-FRET artefact | TR-FRET detection artefact counter-screen, emission ratio; hits give high values | TR-FRET ratio at 8 µM | 99,000 compounds, 0.34% hits | AID 1051; in the data active means TR-FRET ratio above about 2300
PPARg SRC2 conf: human PPARgamma SRC-2 recruitment agonism, confirmation; AID 1297; biochemical SRC-2 recruitment by PPARgamma; 790 compounds, 52% hits; shares compounds with PPARg SRC3 recr; activation, % at 8 µM; in the data active means activation above about 22%;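 further: 0% = vehicle alone and 100% = reference agonist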
PPARg SRC1 conf: human PPARgamma SRC-1 recruitment agonism, confirmation | PPARgamma–SRC-1 coactivator recruitment biochemical assay | AID 1300 | activation, % at 8 µM | 790 compounds, 43% hits | shares compounds with PPARg SRC3 recr; in the data active means activation above about 20%;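 further: 0% = vehicle wells and 100% = reference agonist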
PPARg SRC3 conf: confirmation of agonists of SRC-3 recruitment by human PPARgamma; shares compounds with PPARg SRC3 recr; biochemical PPARgamma-SRC-3 coactivator recruitment, agonist mode; activation, % at 8 µM; 790 compounds, 29% hits; in the data active means activation above about 24%;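 further: 0% = vehicle wells and 100% = reference agonist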
The depositor's hits bear a star; nt = no result shown. Unless noted, no stated cut-off is given here; in the data, active means TR-FRET ratio above about 2000; inactive means the rest.

SMILES | PPARg SRC-2 ag | PPARg SRC1 recr | SRC3 TRFRET art | TR-FRET SRC-2 ct | PPARg SRC3 recr | SRC1 TRFRET art | PPARg SRC2 conf | PPARg SRC1 conf | PPARg SRC3 conf
O=C(CSc1ccccc1)NCCCN1CCOCC1 | -3 | 4 | nt | 1558 | -12 | nt | nt | nt | nt
NC(=O)CSc1ncnc2c1oc1ccccc12 | 110* | 120* | nt | 4661* | 153* | nt | 76* | 55* | 53*
COc1cccc([C@@H]2Oc3ccc(OC)cc3C(=O)[C@H]2OC(=O)NCc2ccc3c(c2)OCO3)c1 | 14 | 5 | 1828 | 1506 | 3 | 1653 | nt | nt | nt
CSc1nsc(/C=C/Nc2ccc(F)cc2F)c1C#N | 10 | 20 | 2047 | 1928 | 5 | 2189 | nt | nt | nt
O=C(NCc1ccccn1)C1CCN(S(=O)(=O)c2cc(Cl)ccc2Cl)CC1 | -7 | 7 | 1567 | 1520 | -6 | 1601 | nt | nt | nt
O=C(O)c1cc([N+](=O)[O-])c(NCCC2=CCCCC2)c([N+](=O)[O-])c1 | 3 | -8 | 1647 | 1625 | -2 | 1819 | nt | nt | nt
CCCSc1ncnc2c1oc1ccccc12 | 2 | 7 | nt | 1525 | 4 | nt | nt | nt | nt
COc1ccc(C)cc1NC(=O)C(NC(=O)c1cc(OC)c(OC)c(OC)c1)C(C)C (stereo unspecified) | -1 | 0 | 1448 | 1580 | -6 | 1654 | nt | nt | nt
CC(=O)c1ccc(S(=O)(=O)N2CCCCC2C(=O)O)cc1 (stereo unspecified) | -3 | 5 | 1415 | 1586 | -1 | 1591 | nt | nt | nt
CCN(Cc1ccccc1)C(=O)CSc1nc(C)cc(=O)[nH]1 | 0 | 9 | 1655 | 1500 | 5 | 1907 | nt | nt | nt
O=C1C(Cc2c[nH]c3ccccc23)NC(=S)N1C1CCCCC1 (stereo unspecified) | -10 | -3 | 1493 | 1496 | -1 | 1712 | nt | nt | nt
CSc1nc2sc3c(c2c2nnnn12)CCCC3 | 20 | 45* | nt | 2081* | 70* | nt | 50* | 39* | 26*
COc1ccc(-c2csc(N(Cc3ccccc3)C(=O)COc3ccc(Cl)cc3)n2)cc1 | 2 | 5 | nt | 1523 | -1 | nt | nt | nt | nt
c1ccc(-c2nnsc2-c2nc3ccccc3[nH]2)cc1 | 17 | 21* | 1662 | 1693 | 13 | 2080 | 40* | 34* | 22
CCOc1ccc(N=C2NN=C(c3cc(C)n(CC4CCCO4)c3C)CS2)cc1 (stereo unspecified) | 3 | 22* | 1828 | 1711 | 2 | 1953 | nt | nt | nt
Cc1ccc2nc(N3C(=O)C(O)=C(C(=O)c4ccc(C)o4)C3c3cccc(O)c3)sc2c1 (stereo unspecified) | 24* | 15 | 1853 | 1951 | 10 | 2305 | 4 | 4 | 2
CCOc1ccc2c(c1)nc(SCC(=O)c1cccs1)n2C | 6 | 3 | nt | 1436 | 5 | nt | nt | nt | nt
CCn1c(=O)c(=O)[nH]c2cc(C(=O)N3CCN(Cc4ccc5c(c4)OCO5)CC3)ccc21 | -2 | 1 | 1556 | 1581 | -3 | 1645 | nt | nt | nt
COc1cccc2[nH]c3c(Cl)ncnc3c12 | 0 | -3 | 1453 | 1447 | -2 | 1629 | nt | nt | nt
COc1cc(CCC(=O)Nc2ccc(S(=O)(=O)NC3=NCCCCC3)cc2)cc(OC)c1OC | -3 | -8 | 1480 | 1659 | -7 | 1707 | nt | nt | nt
COc1ccc(-c2nc(-c3cccs3)c(-c3cccs3)[nH]2)cc1OC | 28* | 23* | nt | 2267* | 30* | nt | 35* | 31* | 26*
CCn1c(C)c(P(c2ccccc2)c2ccccc2)[n+]2ccccc12 | -3 | 2 | 1476 | 1516 | 4 | 1437 | nt | nt | nt
CCc1ccc(C(=O)CN2CCSC2=N)cc1 | 6 | 2 | 1564 | 1510 | 2 | 1601 | nt | nt | nt
CC(C)(C)c1ccc(C(=O)NC(=S)NNC(=O)c2cccs2)cc1 | 15 | 9 | 1675 | 1584 | 26* | 2055 | 7 | 6 | 9
Cn1c(=O)cc(SCC(=O)NCCCN2CCN(c3ccccc3F)CC2)c2ccccc21 | 92* | 90* | nt | 4083* | 125* | nt | 52* | 34* | 36*
CCn1c(=O)cc(SCC(=O)N2CCN(Cc3ccc4c(c3)OCO4)CC2)c2ccccc21 | 55* | 45* | nt | 2608* | 42* | nt | 27* | 17 | 18
O=C1c2ccccc2C(=O)N1c1cccc(-c2csc(Nc3ccc4c(c3)OCO4)n2)c1 | 26* | 19 | 1746 | 1630 | 12 | 2024 | 14 | 12 | 8
O=C(CSc1c2c(nc3cc(Cl)ccc13)CCCC2)NCCN1CCOCC1 | 32* | 27* | 2338* | 2224* | 19 | 2381* | 16 | 13 | 13
COc1cccc2cc(C(=O)C3=C(O)C(=O)N(Cc4ccco4)C3c3cccnc3)oc12 (stereo unspecified) | 26* | 27* | nt | 2226* | 40* | nt | 23* | 14 | 14
C=CCn1c(NC(=O)c2ccc(Br)o2)c(S(=O)(=O)c2ccccc2)c2nc3ccccc3nc21 | 6 | 34* | nt | 1627 | 27* | nt | 8 | 6 | 4
